# Experimental data: article PMC6212833
# Over roughly 2,000 compounds, “B-score” has its median near -0.0024; the highest 2% begin near 4. Many of the other results were omitted from the sample, so the highest values are more common in it than they were.
# Tested on: Balamuthia mandrillaris (ATCC PRA-291) trophozoites, axenic culture
# Test: primary screen, b score
# Details: 20 µM
# Summary of the method: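 Trophozoites (3,000/well) in axenic medium exposed to library drugs at 20 µM in 0.2% DMSO for 72 h; viability by CellTiter Glo luminescence at 2, 4 and 8 h. Controls: vehicle and freeze-thaw amoeba lysate; B-score corrects row, column and edge effects.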
row,Compound,B-score
1,CN1CCC(=C2c3ccccc3Sc3ccccc32)CC1,-1.07
2,CN/C(=C/[N+](=O)[O-])NCCSCc1ccc(CN(C)C)o1,-2.02
3,CN/C(=C\[N+](=O)[O-])NCCSCc1ccc(CN(C)C)o1,14.6
4,CN/C(=C\[N+](=O)[O-])NCCSCc1csc(CN(C)C)n1,-0.177
5,COC(=O)/C=C/C(=O)OC,1.25
6,COc1ccc(NS(=O)(=O)c2ccc(N)cc2)nn1,4.49
7,COc1cc(NS(=O)(=O)c2ccc(N)cc2)ncn1,3.08
8,Nc1ccc(S(=O)(=O)Nc2ccc(Cl)nn2)cc1,1.1
9,CNC[C@H](O)[C@@H](O)[C@H](O)[C@H](O)CO [757068-L1],-0.164
10,Cc1scc2c1N(C(=O)CN1CCN(C)CC1)c1ccccc1NC2=O,-4.76
11,N#Cc1nn(-c2c(Cl)cc(C(F)(F)F)cc2Cl)c(N)c1S(=O)C(F)(F)F (centres unmarked),0.119
12,OC[C@@H]1CC[C@H](n2cnc3c(O)ncnc32)O1,0.384
13,C#C[C@]1(O)CC[C@H]2[C@@H]3CCC4=CC(=O)CC[C@@H]4[C@H]3CC[C@@]21C,5.5
14,C#C[C@]1(O)CCC2C3CCC4=CC(=O)CC[C@@H]4C3CCC21CC (some centres unmarked),-1.87
15,C#C[C@]1(O)CCC2C3CCC4=CC(=O)CC[C@@H]4C3CC[C@@]21C (some centres unmarked),0.0185
16,CO/N=C(\C(=O)N[C@@H]1C(=O)N2C(C(=O)O)=C(CSc3nc(=O)c(=O)[nH]n3C)CS[C@H]12)c1csc(N)n1,-0.496
17,CC(C[N+](C)(C)C)OC(N)=O (centres unmarked),1.72
18,CC(=O)[C@H]1CCC2C3CC=C4C[C@@H](O)CC[C@]4(C)C3CC[C@@]21C (some centres unmarked),-1.35
19,N=C(N)c1ccc(N=NNc2ccc(C(=N)N)cc2)cc1,9.37

row,Compound,B-score
1,Nc1c2ccccc2nc2ccccc12,-0.407
2,CC(=O)c1ccc2c(c1)N(CCCN(C)C)c1ccccc1S2,0.888
3,COc1cc(C(=O)NCCCCCC(=O)O)cc(OC)c1OC,-2.61
4,CC1=C(/C=C/C(C)=C/C=C/C(C)=C\C(=O)O)C(C)(C)CCC1,1.46
5,NC(=O)c1cc[n+](CC2=C(C(=O)O)N3C(=O)[C@@H](NC(=O)Cc4cccs4)[C@H]3SC2)cc1,0.071
6,CCC(C)n1ncn(-c2ccc(N3CCN(c4ccc(OCC5COC(Cn6cncn6)(c6ccc(Cl)cc6Cl)O5)cc4)CC3)cc2)c1=O (centres unmarked),-1.07
7,CCC(C)n1ncn(-c2ccc(N3CCN(c4ccc(OC[C@H]5CO[C@](Cn6cncn6)(c6ccc(Cl)cc6Cl)O5)cc4)CC3)cc2)c1=O (some centres unmarked),5.45
8,CC(C)N1CCN(c2ccc(OC[C@H]3CO[C@](Cn4cncn4)(c4ccc(Cl)cc4Cl)O3)cc2)CC1,2.03
9,O=c1[nH]c(=O)c2ccccc2o1,1.88
10,C(=C\c1ccccc1)/CN1CCN(C(c2ccccc2)c2ccccc2)CC1 [255681-L2],0.414
11,Cc1cn[nH]c1 [285621-L4],2.94
12,Cc1cc(-c2ccc(/N=N/c3ccc4c(S(=O)(=O)O)cc(S(=O)(=O)O)c(N)c4c3O)c(C)c2)ccc1/N=N/c1ccc2c(S(=O)(=O)O)cc(S(=O)(=O)O)c(N)c2c1O,11
13,CN(C)CC(c1ccc(O)cc1)C1(O)CCCCC1 (centres unmarked),-2.24
14,Nc1nc(O)c2nc(CNc3ccc(C(=O)N[C@@H](CCC(=O)O)C(=O)O)cc3)cnc2n1 [131189-L3],-0.599
15,C[N+](C)(C)CCOP(=O)([O-])OP(=O)(O)OC[C@H]1O[C@@H](n2ccc(N)nc2=O)[C@H](O)[C@@H]1O,-1.73
16,CN(C)c1ccc(C(=C2C=CC(=[N+](C)C)C=C2)c2ccc(N(C)C)cc2)cc1,9.22
17,O=C(OOC(=O)c1ccccc1)c1ccccc1,-0.0136
18,CC(C)(C)CC(C)(C)c1cc(Cc2cc(C(C)(C)CC(C)(C)C)cc(-n3nc4ccccc4n3)c2O)c(O)c(-n2nc3ccccc3n2)c1,-1.88
19,Cc1ccc(-c2ncc(Cl)cc2-c2ccc(S(C)(=O)=O)cc2)cn1,2.78

row,Compound,B-score
1,Cc1nc2n(c(=O)c1CCN1CCC(c3noc4cc(F)ccc34)CC1)CCC[C@H]2O,0.893
2,OCC(S)CS (centres unmarked),8.18
3,CC(O)Cn1cnc2c1c(=O)n(C)c(=O)n2C (centres unmarked),-3.33
4,NS(=O)(=O)c1cc(C2(O)NC(=O)c3ccccc32)ccc1Cl (centres unmarked),0.358
5,O[C@H]1[C@H](O)[C@@H](O)[C@H](O)[C@@H](O)[C@H]1O,-1.95
6,CC(C)/N=C(N)/N=C(\N)Nc1ccc(Cl)cc1 [131550-L2],0.326
7,CC(C)/N=C(N)/N=C(\N)Nc1ccc(Cl)cc1 [131550-L3],-1.38
8,N=C(NCCCCCCNC(=N)NC(=N)Nc1ccc(Cl)cc1)NC(=N)Nc1ccc(Cl)cc1,20.8
9,Cc1cccc(C)c1NC(=O)C(C)N (centres unmarked),0.0863
10,CC[C@@H](CO)NC(=O)[C@@H]1C=C2c3cccc4c3c(cn4C)C[C@H]2N(C)C1 [756841-L1],0.825
11,CC(=O)Oc1cc2c(s1)CCN([C@H](C(=O)C1CC1)c1ccccc1F)C2,0.0184
12,CN[C@@H]1[C@@H](O[C@H]2O[C@H](CO)[C@@H](N)[C@H](O)[C@H]2O)O[C@H]2C[C@@H](N)[C@H](O[C@H]3[C@H](O)[C@@H](O)[C@H](N)C[C@@H]3N)O[C@@H]2[C@@H]1O,-1.36
13,O=C(O)c1ccccc1-c1c2cc(I)c(=O)c(I)c-2oc2c(I)c(O)c(I)cc12,14.8
14,N[C@@H]1[C@H]2CN(c3nc4c(cc3F)c(=O)c(C(=O)O)cn4-c3ccc(F)cc3F)C[C@@H]12,-1.05
15,C#C[C@]1(O)CCC2C3CCc4cc(OC)ccc4C3CC[C@@]21C (some centres unmarked),-0.0352
16,COc1cc2c(cc1OC)C(=O)C(CC1CCN(Cc3ccccc3)CC1)C2 (centres unmarked),-0.41
17,c1ccc2c(c1)Nc1ccccc1S2,0.971
18,CC(=O)N[C@@H]1[C@@H](C(O)[C@H](O)CO)O[C@](O)(C(=O)O)C[C@@H]1O (some centres unmarked),-1.13
